Measured values from PubChem BioAssay (NCATS).
Inconclusive results are not listed. A number with no mark means an inactive call. Active and inactive are the calls of the source. Calls follow the shape of the dose curve; as a rule, active = well fitted inhibition curve with a large enough effect; inconclusive = small, poorly fitted or top-dose-only effect, or effect the other way; inactive = flat fitted curve, though single readings scatter.

What follows are compounds tested against ATP-dependent 6-phosphofructokinase (Trypanosoma brucei brucei) (UniProt O15648) (assay: qHTS Assay to Find Inhibitors of T. brucei phosphofructokinase: hit validation (AID 492961;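 also: luminescence reports ADP formed as PFK phosphorylates fructose-6-phosphate with ATP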)). Conditions: T. brucei PFK, ADP-Glo luminescence; series mostly up to 51.4 µM; activity change, negative = inhibition: at the top concentration.
ATP-dependent 6-phosphofructokinase (Trypanosoma brucei brucei), sequence (O15648 whole entry, looked up): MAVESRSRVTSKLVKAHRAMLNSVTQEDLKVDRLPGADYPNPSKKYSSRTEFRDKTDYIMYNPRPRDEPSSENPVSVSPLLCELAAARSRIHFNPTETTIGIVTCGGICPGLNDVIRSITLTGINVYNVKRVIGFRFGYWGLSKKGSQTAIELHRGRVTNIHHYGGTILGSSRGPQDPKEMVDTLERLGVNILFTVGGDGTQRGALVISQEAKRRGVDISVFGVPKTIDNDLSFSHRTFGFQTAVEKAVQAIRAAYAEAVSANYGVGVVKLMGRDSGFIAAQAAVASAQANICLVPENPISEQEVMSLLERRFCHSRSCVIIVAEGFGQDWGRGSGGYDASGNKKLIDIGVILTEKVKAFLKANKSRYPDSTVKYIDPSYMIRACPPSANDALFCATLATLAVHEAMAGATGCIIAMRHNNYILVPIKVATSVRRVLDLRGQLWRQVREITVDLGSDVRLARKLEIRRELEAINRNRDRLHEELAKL
How it was run: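 ADP-Glo luminescence read-out of ADP formed by 1.25 nM PFK from 0.1 mM ATP and 0.5 mM F6P (TEA pH 8.0, 45 min, RT). Compounds titrated; activity normalized to no-enzyme and full-enzyme controls.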
% is scaled to controls: 0 for no effect and ±100 for the full control effect.

Structure (SMILES) | activity change, negative = inhibition | Potency
Nc1nc2c(ncn2CCC(CO)CO)c(=O)[nH]1 | -6.66% | 
CC1(C)[C@@H]2CC[C@@]1(C)C(=O)C2 | 1.93% | 
NC(=O)NC(=O)Cc1ccccc1 | -2.12% | 
CCOC(=O)c1ccc(O)cc1 | -5.94% | 
CCn1cc(C(=O)O)c(=O)c2cnc(N3CCNCC3)nc21 | -8.39% [at 24.3 µM] | 
CC(=O)Nc1ccc(/C=N/NC(N)=S)cc1 |  | inactive
CCN(CC)CCSC(=O)C(c1ccccc1)c1ccccc1 |  | inactive
CC(=O)Oc1ccc(C2(c3ccc(OC(C)=O)cc3)C(=O)Nc3ccccc32)cc1 |  | inactive
Cc1ncc(COP(=O)(O)O)c(C=O)c1O | -5.52% | 
CC12CCC(CC1)C(C)(C)O2 | -7.84% | 
CCCCN(CCCC)CCCOC(=O)c1ccc(N)cc1 | 1.47% [at 24.3 µM] | 
[O-][n+]1cccc(CO)c1 | 5.97% | 
Oc1cn2c(n1)Nc1ccc(Cl)c(Cl)c1C2 | 0% | 
CCCCC(CC)COC(=O)c1ccccc1O (stereo not given) | -7.76% | 
CN1CCC[C@@H]1Cc1c[nH]c2ccc(CCS(=O)(=O)c3ccccc3)cc12 | -4.61% | 
CC(C)(C)C(=O)NCCCC(=O)O | -9.41% | 
CC(C)(C)NCC(O)COc1ccc(NC(=O)NC2CCCCC2)cc1 (stereo not given) | -6.77% | 
Oc1cccc(O)c1 | -1.98% | 
Cn1cc[nH]c1=S | -5.51% [at 24.3 µM] | 
O=C1O[C@H]([C@@H](O)CO)C(O)=C1O | -9.67% | 
NC(=O)NNc1ccccc1 |  | inactive
O=C(O)[C@@H]1CSCN1 | -19% | 
NC(=O)N/N=C/c1ccc([N+](=O)[O-])o1 | 8.16% | 
Cc1cccc(C)c1NC(=O)CN(CC(=O)O)CC(=O)O | 6.92% | 
CCCCc1ncc(/C=C(\Cc2cccs2)C(=O)O)n1Cc1ccc(C(=O)O)cc1 | -3.84% | 
